These sequences were tested on VDR:RXRa (NR concentration 270 nM, RXRa partner concentration 90 nM) (assay: PBM binding z-score (relative to random genomic background probes); higher = stronger binding; sequences stand for … in GC…GCGATTGACAGCGTAGAATGAAGG).
Experimental: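 Protein-binding microarray (Agilent 4x180K custom design, double-stranded 60-nt probes: 5' GC cap, 34-nt variable region, 24-nt constant primer region; full probe sequence given). Purified or IVT nuclear receptor:RXRα heterodimers (3:1 NR:RXRα, mostly 270:90 nM) or homodimers were incubated for 1 h in PBS with 2% milk and no ligand, then detected with Alexa488 antibodies. Fluorescence from o1-orientation probes (~5 replicates averaged) was converted to z-scores against 500 random hg19 background probes. Variable regions are seed direct-repeat (DR0–DR5) sites, all their single-nucleotide variants and half-site ablations.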

| Sequence | PBM binding z-score |
| --- | --- |
| CGAACTAGGTCAAGGACACTGAATCTCCGCACGC | 1.57 |
| ATATGTAGGTTAGCTGGGGTCATTCGGACTAGGC | 6.4 |
| CCTGCTAGGTCAATGGTCACCTAAAGCAGCTCGC | 1.45 |
| ATATGTAGGGTAGCTGGGGTCATTCAGACTAGGC | 5.75 |
| CAAACTAGGTCAAGATCAAAGTCGGTTTGTGCCA | 1.52 |
| ACTAGTTGGTCAGCTGAGGTCACTCACAATTCGG | 3.95 |
| TCATATAGGTAAAGGTGAAAGTAGAACGATATGA | 1.01 |
| GCTGCTAGGTCAGGTTGGGCAGCTAACGGGTACG | -0.00639 |
| ATCGAACGGTCGTGAGGTGAGTATACAGAAAGGC | -0.0539 |
| TCTTGTAGATCACAGGTTAAGAAAGCCGAAGCCT | 0.396 |
| TCTGCTAGGTCAACGATGGTCTGCTAATCTGCTA | 0.981 |
| ACTTACGGGTCAACGAGGTTATAGCCCGCGTATA | 7.59 |
| CAGACTGGGGCAAAGGTTACCATACTCAGTACGA | 1.93 |
| GGAACGAGCGCATTCGAGTTGATAGCATGGCGAT | -0.761 |
| GCTGCTAGGACAACTGATGGTCAGCTAAAGCTCG | -0.904 |
| ATCGAAAGGTCGACGTGGTGAGTATACACCGTTT | 2.73 |
| CCTACAGGGCCAAAAAGGTCATTGATGCCGATAA | 5.62 |
| CGTCAAAGTTCAAGGTAACATAACAGAAAGCAGC | 3.63 |
| CCGACTGGGGCAAGGTTACAATAACGCACAGCCA | 0.055 |
| AGTATTAGTTGACTTAGGGCAACCGATACGACGC | 0.573 |

| Sequence | PBM binding z-score |
| --- | --- |
| CCGAGTAGGTTATGGGGTATTCAGGCAACGGTGA | 0.559 |
| CAAACTAGGTCACGAAAGGTCACAGTCGAATGAC | 6.75 |
| CGGAGTAGGTTATGGGGCATTCAGGCAACGGTGA | 0.00597 |
| TCATATAGGTAATACAGATGAAAGTCGGCATCTA | 0.886 |
| GGAGCGAGGGCAAAGTTGATAGCATCTGTCGACG | 0.834 |
| CTTCCAAGGTCAGCAGGTCAGTGAAAGCGACGTG | 4.03 |
| TCAGACAGGTGAAGGGAACTCAGGTACGCAGTCG | 0.951 |
| CCTCAAAGTTCAAGGTAACGTAACAGAAAGCAGC | 4.07 |
| CAAACTAGGTCACCGGAAGGTCAAAGCCCGCATG | 5.79 |
| CTCGAAAGGTCGTGCTAAGGTGAGTATACCAAAC | 3.87 |
| CTCGAAAGGTCGGTTGAGGCGAGTATACGGATAA | 0.809 |
| TAGCCTAGGTCATTCGGCCAGTATAGTACGCATC | 2.24 |
| CCTTACGGGTCAAGGTTATAGAACGGGTGGTACG | 3.42 |
| ATCGAAAAGTCGTGAGGTGAGTATACAGAAAGGC | -0.173 |
| CTCGAAAGGTCGGTTGAGGTGAGCATACGGATAA | 2.26 |
| CCAGACAGGTGAGAACGTAACTCAGCCTCGATTA | -0.0392 |
| GCGACTGGGGCATCAGCAGGGTACCATAACTTAA | -0.459 |
| TTACCAAGGCGAAGGTCGTTGATCCCTCTGTAGA | 0.836 |
| ACAGACAGGTGAGGAAGGTAACTCAGGCTATCAT | 0.159 |
| ACTAGCAGGCCAAGTTTGGGTCACTCGAACAAAG | 0.392 |

— the supplement of paper PMC6555819
